Screening results as filed in PubChem.
Casp6 inh: blocks human caspase-6 cleavage activity; P55212; purified caspase-6, Z-VEID-R110 cleavage fluorescence; inhibition, % at 12.5 µM; 350,000 tested, 0.53% active;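 active = mean inhibition across replicates at least about 35%, with every replicate also reaching that limit, limit read from the data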;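 note: 0% = median of neutral control wells and 100% = no fluorescence left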
F508del corr: correctors of CFTR F508del function in bronchial epithelial cells; CFBE cells, YFP halide quenching; stimulated with forskolin plus potentiator P3; % fluorescence drop versus neutral controls; activity (quench increase), % at 7.58 µM; 350,000 tested, 0.36% active;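 active = mean added fluorescence quench of at least 8% versus neutral control, with both replicates also reaching 8%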;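 note: cells transiently co-express mutant CFTR-F508del with the halide-sensitive YFP; corrector assay measuring rescue of mutant channel to the surface after 24 h compound exposure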
NSD2 inh: inhibitors of human histone methyltransferase NSD2 | O96028 | NSD2 peptide methylation, AlphaScreen, 120 min | inhibition, % at 12.5 µM | 310,000 tested, 0.54% active | AID 743445; in the data active = inhibition above about 50%
PglD inh: PglD (C. jejuni) enzyme inhibition; inhibition, % at 12.5 µM; AID 602405; purified PglD enzyme, DTNB colorimetric CoA detection; 360,000 tested, 0.098% active; in the data active = inhibition above about 16%, passing the limit was not always enough
Env fusion inh: blocks HIV Env-driven cell-cell fusion; HeLa-JRFL Env/CEM21 cell fusion, luciferase; inhibition, % at 12.3 µM; 360,000 tested, 1.1% active; AID 651610;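 active = mean replicate inhibition score of at least 50 and every replicate individually at or above 50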;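 note: 0% = plate neutral controls and 100% = maraviroc near 300 nM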
ALR inh: human ALR oxidase inhibition via reduced H2O2; AID 485317; P55789; purified ALR, DTT oxidation, H2O2 HRP-luminol luminescence; 290,000 tested, 3.8% active; inhibition, % (concentration not given with the values);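 active = mean replicate inhibition above about 79%, with every replicate also reaching it, limit read from the data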
Active calls of the source: *; ? = inconclusive; . = not tested or not shown; [ ] = dose if it differs, or a comment. Hits are enriched below; roughly 4.1% of the tested compounds scored in any of these assays.

SMILES	Casp6 inh	F508del corr	NSD2 inh	PglD inh	Env fusion inh	ALR inh
COc1ccccc1N1CCN(C(=O)CCS(=O)(=O)c2ccc3c(c2)oc(=O)n3C)CC1	2	1	-2	-2	15	88*
Fc1ccc(Nc2c3c(nc4ccccc24)CCC3)cc1	-1	0	0	0	5	95*
COc1ccccc1C(=O)Nc1ccc2c(c1)C(=O)N(C)C[C@@H](OC)[C@@H](C)CN[C@@H](C)CO2	-1	-2	.	2	-9[16.7 µM]	.
COc1ccc(-c2nc(=S)[nH][nH]2)cc1	.	.	1	5	.	99*
CO[C@H]1CN(C)C(=O)c2cc(NC(C)=O)ccc2OC[C@H](C)N(C(=O)c2cnccn2)C[C@@H]1C	.	0	.	1	8[16.7 µM]	.
CCN(CCNC(=O)C1CCCN(c2ncnc3c2nc2n3CCCCC2)C1)Cc1ccccc1 (stereo unspecified)	7	-2	7	-2	-6	-3
COc1ccc(S(=O)(=O)NCCSCc2ccccc2C)cc1Br	.	.	1	13	7	98*
O=C(N/N=C/c1sc2ccccc2c1O)c1ccccc1	.	.	4	-11	.	88*
C[C@@H]1CN([C@H](C)CO)C(=O)c2cc(-c3ccccc3)cnc2O[C@@H]1CN(C)Cc1cccnc1	0	0	.	-3	-10[16.7 µM]	.
O=C(NN=C(c1ccccc1)c1ccccn1)c1ccccc1	3	6	2	.	53	0
Cc1ccc(-c2nc(NCCN(C)C)c3ccccc3n2)cc1	-20	7	25	-1	10	6
Cc1cc(C)n(-c2nnc(C)n2/N=C/c2ccco2)n1	.	.	-2	1	8	-3
C[C@H](CO)N1C[C@H](C)[C@H](CN(C)S(C)(=O)=O)Oc2c(NC(=O)Nc3ccc(C(F)(F)F)cc3)cccc2C1=O	3	-1	.	8	.	.
CC(=O)c1sc(=S)n(-c2ccccc2)c1C	1	0	0	9	-1	-2
Cc1ccc(NC(=O)c2ccccc2OCc2ccc([N+](=O)[O-])cc2)nc1	0	-1	0	.	-7	-1
N#CCCn1cc(C(=O)CN2C(=O)C(=O)N(C3CCCC3)C2=O)c2ccccc21	1	1	0	-4	-131	.
CCS(=O)(=O)N1CCC2(CC1)CN(C(=O)Nc1cccc(F)c1)[C@H](CO)c1c2c2ccc(OC)cc2n1C	2	0	.	.	.	.
Clc1ccc2nc(C3CCN(Cc4nnnn4C4CCCCC4)CC3)[nH]c2c1	.	.	.	0	36	.
CCc1ccc(C(=O)CN2C(=O)NC(C)(c3ccc(C)cc3)C2=O)cc1 (stereo unspecified)	1	-3	25	2	69*	35
Cc1ccsc1/C=N/Nc1ccc(C(=O)O)cc1	0	5	-1	-1	52	.
CC(C)c1c(O)ccc2c1CC[C@H]1C(C)(C)CCC[C@]21C	-6	9.0*	.	-2	12	.
C[C@@H](C(=O)NCc1ccc(S(C)(=O)=O)cc1)[C@H]1C[C@]1(C)[C@H](NC(=O)OCc1ccccc1)c1ccccc1	1	0	.	.	55*	-7
CNC(=O)COC(=O)c1ccc(NC(=O)CC#N)cc1	.	.	-2	2	.	98*
O=C(NCc1cccnc1)c1cc(C2CCCCN2C(=O)CCCc2ccccc2)on1 (stereo unspecified)	5	12*	6	-3	2	.
C[C@@H]1CCCCO[C@@H](CN(C)C(=O)NC2CCCCC2)[C@@H](C)CN([C@H](C)CO)C(=O)c2cc(NS(=O)(=O)c3ccccc3)ccc2O1	-4	0	.	3	-32[16.7 µM]	.
SMILES	Casp6 inh	F508del corr	NSD2 inh	PglD inh	Env fusion inh	ALR inh
Cc1ccccc1S(=O)(=O)NCC[C@@H]1CC[C@H](NC(=O)C2CCCCC2)[C@H](CO)O1	2	0	.	-2	4[16.7 µM]	.
COCC(=O)Nc1ccc2c(c1)C(=O)N(C)[C@@H]1CC[C@@H](CC(=O)NCCc3ccccc3)O[C@H]1CO2	-3	0	.	-3	-16[16.7 µM]	.
O=C(O)CCN1C(=O)CC(N2C(=O)/C(=C/c3ccc(Cl)cc3)SC2=S)C1=O (stereo unspecified)	23	-2	-13	.	.	98*
Cc1cccc(NC(=O)CSc2nccn2C)c1	.	.	0	.	.	100*
C[C@@H]1CN([C@@H](C)CO)C(=O)Cc2cc(NS(=O)(=O)c3ccccc3)ccc2O[C@H]1CN(C)Cc1ccc(Cl)c(Cl)c1	-1	-1	.	1	88*[16.7 µM]	.
O=C(O)c1cccc(-n2c(/C=C/c3ccc([N+](=O)[O-])cc3)nc3ccccc3c2=O)c1	5	-2	3	-1	6	17
Cc1cccc(S(=O)(=O)N2CC[C@H]3[C@@H](CO)N(C)c4ccc(-c5ccccc5F)cc4[C@H]32)c1	0	2	.	-1	.	.
Cn1ccnc1SCC(=O)Nc1ccccc1	.	.	1	-4	.	99*
Cc1ccc(/C(N)=N/OC(=O)c2cccc(F)c2)cc1	.	.	-4	1	-143	?
Cc1[nH]n(-c2nc(-c3cccc([N+](=O)[O-])c3)cs2)c(=O)c1C	.	.	-1	-5	-56	97*
c1ccc(-c2cc3c(N4CCCC4)ncnc3s2)cc1	5	-6	-2	.	-6	1
COc1cc(F)c(C2=CC(=O)C[C@H](c3ccc4c(c3)OCO4)C2)cc1F	2	-1	.	-1	-27	-2
Cc1ccccc1S(=O)(=O)N(C)C[C@H]1OCc2ccccc2-c2ccccc2C(=O)N([C@H](C)CO)C[C@H]1C	-2	1	.	0	-8[16.7 µM]	.
COc1cccc(S(=O)(=O)N(C)C[C@@H]2OCc3ccccc3-c3c(n(C)c4ccccc34)C(=O)N([C@@H](C)CO)C[C@@H]2C)c1	4	-3	.	1	60*[16.7 µM]	.
CCc1c(O)nc(SCC(=O)Nc2nc3ccccc3s2)n(-c2ccccc2)c1=O	2	-2	8	0	-4	96*
CCCC(=O)Nc1ccc2c(c1)C(=O)N(C)C[C@@H](OC)[C@@H](C)CN(Cc1ccncc1)[C@H](C)CO2	.	2	.	.	.	.
Cc1ccc(S(=O)(=O)NC[C@@H]2CC[C@@H]3[C@@H](CN3Cc3cc(F)ccc3F)O2)cc1	1	2	.	.	.	.
O=C(c1ccc(CS(=O)Cc2ccc(Cl)cc2)o1)N1CCN(c2ccccc2)CC1 (stereo unspecified)	4	1	4	-1	10	93*
CCOC(=O)COc1cc2c(C(=O)OCC)c(C)oc2cc1Br	.	.	-1	1	24	97*
CN(C)CCNC(=O)C(=O)NCC(c1ccc2c(c1)OCO2)N1CCN(c2ccc(F)cc2)CC1 (stereo unspecified)	-5	1	8	3	-3	99*
COC1CCCCC1Nc1cccc(SC)c1 (stereo unspecified)	.	.	2	4	13	99*
COc1cc(/C=C(\CC(=O)O)c2nc3ccccc3s2)cc(OC)c1O	1	1	-5	.	-10	100*
Cc1ccccc1NC(=O)CSc1nc(N)c(C#N)c(-c2cccs2)c1C#N	.	.	0	-6	.	-7
